Measurements: PubChem BioAssay AID1159580 (chemical genetic matrix, 2015)
Hit rate of the full screen: of about 5,500 compounds, about 2,000 (36%) were called active. Not shown: some 18% with an inconclusive outcome. Cut-off read from the data, not from the text of the source: active = normalized growth mostly below about 0.91 (no sharp cut-off); inconclusive = no clear call, values can overlap the other calls; inactive = mostly above about 0.92. This is one part of the list.

Experiment: chemical genetic growth profiling, strain panel (AID 1159580);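 note: tested at 20 µM; growth read once vehicle control cultures reached saturation at 30 °C; 1 = growth at the plate median or of vehicle wells; lower values mean less growth of the strain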
Details: growth OD
[1] = S. cerevisiae deletion strains, locus YAL013W, strain DEP1, stronger effect = lower value
[2] = S. cerevisiae deletion strains, locus YDR150W, strain NUM1, stronger effect = lower value
[3] = S. cerevisiae deletion strains, locus YJR075W, strain HOC1, stronger effect = lower value
[4] = S. cerevisiae deletion strains, locus YNL153C, strain GIM3, stronger effect = lower value
[5] = S. cerevisiae deletion strains, locus YNL322C, strain KRE1, stronger effect = lower value
[6] = S. cerevisiae deletion strains, locus YPL241C, strain CIN2, stronger effect = lower value
[7] = S. cerevisiae deletion strains, locus YDL101C, strain DUN1, stronger effect = lower value
[8] = S. cerevisiae deletion strains, locus YHR030C, strain SLT2, stronger effect = lower value

Measured: normalized growth

Nc1nc(SCc2ccc([N+](=O)[O-])cc2)c2ncn([C@@H]3O[C@H](CO)[C@H](O)C3O)c2n1 (stereo partly specified)
inactive: [1] 1.01 | S. cerevisiae deletion strains, locus YAL040C, strain CLN3, stronger effect = lower value 1.02 | S. cerevisiae deletion strains, locus YCL061C, strain MRC1 (second series), stronger effect = lower value 1 | [2] 0.994 | S. cerevisiae deletion strains, locus YER002W, strain NOP16, stronger effect = lower value 1 | S. cerevisiae deletion strains, locus YGR229C, strain SMI1, stronger effect = lower value 1.04 | [3] 0.995 | [4] 0.989 | S. cerevisiae deletion strains, locus YNL175C, strain NOP13, stronger effect = lower value 0.996 | S. cerevisiae deletion strains, locus YNL197C, strain WHI3, stronger effect = lower value 1 | S. cerevisiae deletion strains, locus YNL224C, strain SQS1, stronger effect = lower value 1 | [5] 1.02 | S. cerevisiae deletion strains, locus YOR083W, strain WHI5 (second series), stronger effect = lower value 0.998 | [6] 1

O=[N+]([O-])c1ccc(NCc2ccc(Cl)c(Cl)c2)nc1
active: [8] 0.733 | S. cerevisiae deletion strains, locus YLR113W, strain HOG1, stronger effect = lower value 0.657 | S. cerevisiae deletion strains, locus YPL256C, strain CLN2, stronger effect = lower value 0.763
inactive: S. cerevisiae deletion strains, locus YAR019C, strain CDC15, stronger effect = lower value 0.931 | S. cerevisiae deletion strains, locus YBL105C, strain PKC1, stronger effect = lower value 0.936 | S. cerevisiae deletion strains, locus YBR135W, strain CKS1, stronger effect = lower value 0.936 | S. cerevisiae deletion strains, locus YBR136W, strain MEC1, stronger effect = lower value 0.944 | S. cerevisiae deletion strains, locus YBR160W, strain CDC28, stronger effect = lower value 0.941 | S. cerevisiae deletion strains, locus YDL017W, strain CDC7, stronger effect = lower value 0.946 | S. cerevisiae deletion strains, locus YDL028C, strain MPS1, stronger effect = lower value 0.946 | [7] 0.925 | S. cerevisiae deletion strains, locus YDL108W, strain KIN28, stronger effect = lower value 0.942 | S. cerevisiae deletion strains, locus YDL132W, strain cdc53, stronger effect = lower value 0.919 | S. cerevisiae deletion strains, locus YDL214C, strain PRR2, stronger effect = lower value 0.857 | S. cerevisiae deletion strains, locus YDR052C, strain DBF4, stronger effect = lower value 0.953 | S. cerevisiae deletion strains, locus YDR054C, strain cdc34, stronger effect = lower value 0.918 | S. cerevisiae deletion strains, locus YDR226W, strain ADK1, stronger effect = lower value 0.937 | S. cerevisiae deletion strains, locus YDR477W, strain SNF1, stronger effect = lower value 0.882 | S. cerevisiae deletion strains, locus YER123W, strain YCK3, stronger effect = lower value 0.862 | S. cerevisiae deletion strains, locus YER133W, strain GLC7, stronger effect = lower value 0.842 | S. cerevisiae deletion strains, locus YFL009W, strain cdc4, stronger effect = lower value 0.923 | S. cerevisiae deletion strains, locus YFL029C, strain CAK1, stronger effect = lower value 0.931 | S. cerevisiae deletion strains, locus YFR003C, strain YPI1, stronger effect = lower value 0.944 | S. cerevisiae deletion strains, locus YFR019W, strain FAB1, stronger effect = lower value 0.907 | S. cerevisiae deletion strains, locus YFR028C, strain CDC14, stronger effect = lower value 0.917 | S. cerevisiae deletion strains, locus YGR040W, strain KSS1, stronger effect = lower value 0.884 | S. cerevisiae deletion strains, locus YGR052W, strain FMP48, stronger effect = lower value 0.861 | S. cerevisiae deletion strains, locus YGR092W, strain DBF2, stronger effect = lower value 0.852 | S. cerevisiae deletion strains, locus YHR079C, strain IRE1, stronger effect = lower value 0.78 | S. cerevisiae deletion strains, locus YHR082C, strain KSP1, stronger effect = lower value 0.906 | S. cerevisiae deletion strains, locus YHR205W, strain SCH9, stronger effect = lower value 0.81 | S. cerevisiae deletion strains, locus YIL147C, strain SLN1, stronger effect = lower value 0.94 | S. cerevisiae deletion strains, locus YJL095W, strain BCK1, stronger effect = lower value 0.774 | S. cerevisiae deletion strains, locus YJL128C, strain PBS2, stronger effect = lower value 0.839 | S. cerevisiae deletion strains, locus YJL157C, strain FAR1, stronger effect = lower value 0.883 | S. cerevisiae deletion strains, locus YJR016C, strain ILV3, stronger effect = lower value 0.939 | S. cerevisiae deletion strains, locus YJR066W, strain TOR1 (second series), stronger effect = lower value 0.892 | S. cerevisiae deletion strains, locus YJR066W, strain TOR1, stronger effect = lower value 0.898 | S. cerevisiae deletion strains, locus YKL048C, strain ELM1, stronger effect = lower value 0.913 | S. cerevisiae deletion strains, locus YKL067W, strain YNK1, stronger effect = lower value 0.891 | S. cerevisiae deletion strains, locus YKL101W, strain HSL1, stronger effect = lower value 0.875 | S. cerevisiae deletion strains, locus YKL193C, strain SDS22, stronger effect = lower value 0.935 | S. cerevisiae deletion strains, locus YKL203C, strain TOR2, stronger effect = lower value 0.948 | S. cerevisiae deletion strains, locus YLR133W, strain CKI1, stronger effect = lower value 0.911 | S. cerevisiae deletion strains, locus YLR403W, strain SFP1, stronger effect = lower value 0.865 | S. cerevisiae deletion strains, locus YML070W, strain DAK1, stronger effect = lower value 0.854 | S. cerevisiae deletion strains, locus YMR001C, strain CDC5, stronger effect = lower value 0.938 | S. cerevisiae deletion strains, locus YMR205C, strain PFK2 (second series), stronger effect = lower value 0.875 | S. cerevisiae deletion strains, locus YMR277W, strain FCP1, stronger effect = lower value 0.932 | S. cerevisiae deletion strains, locus YNL006W, strain LST8, stronger effect = lower value 0.916 | S. cerevisiae deletion strains, locus YNL020C, strain ARK1, stronger effect = lower value 0.893 | S. cerevisiae deletion strains, locus YNL161W, strain CBK1, stronger effect = lower value 0.93 | S. cerevisiae deletion strains, locus YNL183C, strain NPR1, stronger effect = lower value 0.934 | S. cerevisiae deletion strains, locus YNL207W, strain RIO2, stronger effect = lower value 0.937 | S. cerevisiae deletion strains, locus YNL222W, strain SSU72, stronger effect = lower value 0.927 | S. cerevisiae deletion strains, locus YNL307C, strain MCK1 (second series), stronger effect = lower value 0.91 | S. cerevisiae deletion strains, locus YOL078W, strain AVO1, stronger effect = lower value 0.926 | S. cerevisiae deletion strains, locus YOL136C, strain PFK27, stronger effect = lower value 0.864 | S. cerevisiae deletion strains, locus YOR061W, strain CKA2, stronger effect = lower value 0.884 | S. cerevisiae deletion strains, locus YOR119C, strain RIO1, stronger effect = lower value 0.949 | S. cerevisiae deletion strains, locus YOR231W, strain MKK1, stronger effect = lower value 0.87 | S. cerevisiae deletion strains, locus YOR329C, strain SCD5, stronger effect = lower value 0.933 | S. cerevisiae deletion strains, locus YPL031C, strain PHO85, stronger effect = lower value 0.88 | S. cerevisiae deletion strains, locus YPL153C, strain RAD53, stronger effect = lower value 0.895 | S. cerevisiae deletion strains, locus YPL204W, strain HRR25, stronger effect = lower value 0.869 | S. cerevisiae deletion strains, locus YPL209C, strain IPL1, stronger effect = lower value 0.943 | S. cerevisiae deletion strains, locus YPR025C, strain CCL1, stronger effect = lower value 0.93 | S. cerevisiae deletion strains, locus YPR106W, strain ISR1, stronger effect = lower value 0.918 | S. cerevisiae deletion strains, locus YPR111W, strain DBF20, stronger effect = lower value 0.909 | S. cerevisiae deletion strains, strain NNK1, stronger effect = lower value 0.891 | S. cerevisiae deletion strains, strain TSCII, stronger effect = lower value 0.93

O=[N+]([O-])c1ccc(NCCCCCO)nc1
inactive: [1] 0.988 | S. cerevisiae deletion strains, locus YBR229C, strain ROT2, stronger effect = lower value 0.98 | S. cerevisiae deletion strains, locus YCL061C, strain MRC1, stronger effect = lower value 0.977 | [7] 0.966 | S. cerevisiae deletion strains, locus YDL134C, strain PPH21, stronger effect = lower value 0.998 | [2] 0.975 | S. cerevisiae deletion strains, locus YEL061C, strain CIN8, stronger effect = lower value 1.03 | S. cerevisiae deletion strains, locus YGR078C, strain PAC10, stronger effect = lower value 0.987 | [8] 0.974 | S. cerevisiae deletion strains, locus YHR087W, strain rtc3, stronger effect = lower value 1.05 | S. cerevisiae deletion strains, locus YJL187C, strain SWE1, stronger effect = lower value 1 | S. cerevisiae deletion strains, locus YJR043C, strain POL32, stronger effect = lower value 0.981 | [3] 1.02 | S. cerevisiae deletion strains, locus YKL190W, strain CNB1, stronger effect = lower value 1.01 | S. cerevisiae deletion strains, locus YLR039C, strain RIC1, stronger effect = lower value 0.936 | S. cerevisiae deletion strains, locus YLR058C, strain SHM2 (second series), stronger effect = lower value 0.993 | S. cerevisiae deletion strains, locus YLR085C, strain ARP6, stronger effect = lower value 0.993 | S. cerevisiae deletion strains, locus YLR262C, strain YPT6, stronger effect = lower value 1.01 | S. cerevisiae deletion strains, locus YML094W, strain GIM5, stronger effect = lower value 1.04 | S. cerevisiae deletion strains, locus YMR219W, strain ESC1, stronger effect = lower value 1.01 | S. cerevisiae deletion strains, locus YMR263W, strain SAP30, stronger effect = lower value 0.999 | S. cerevisiae deletion strains, locus YMR307W, strain GAS1, stronger effect = lower value 1.07 | [4] 0.986 | S. cerevisiae deletion strains, locus YNL298W, strain CLA4 (second series), stronger effect = lower value 0.967 | [5] 0.992 | S. cerevisiae deletion strains, locus YNR030W, strain Alg12, stronger effect = lower value 0.99 | S. cerevisiae deletion strains, locus YOL006C, strain TOP1, stronger effect = lower value 0.955 | S. cerevisiae deletion strains, locus YPL055C, strain LGE1, stronger effect = lower value 1.04 | [6] 0.974 | S. cerevisiae deletion strains, locus YPR135W, strain CTF4, stronger effect = lower value 0.958 | S. cerevisiae strains, strain wild type, stronger effect = lower value 0.996
